# Reference: the supplement of paper PMC3545927
# Some of the results follow. The hit rate among all sequences tested is not known here.
# Target: furin, P09958
# Test: furin cleavage Z-score vs untreated control; higher = more cleavage, active = 3.5 or more, inactive = 1 or less, 8 variable residues between constant flanks
# In short: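 In 50 mM HEPES pH 7.5 with CaCl2 and NaCl, purified furin was incubated with bead-anchored 8-mer peptide–cDNA fusions at 1:10 enzyme:substrate in 0.01 ml. Incubation times were 7.5, 15 and 30 min. DNA set free by cleavage was adapter-tagged by PCR and sequenced, with read counts taken as abundance. Log counts relative to furin-free reactions, after lowess adjustment and median absolute deviation scaling, form the cleavage Z-score.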
# Sequence of furin, P09958 (P09958 whole entry): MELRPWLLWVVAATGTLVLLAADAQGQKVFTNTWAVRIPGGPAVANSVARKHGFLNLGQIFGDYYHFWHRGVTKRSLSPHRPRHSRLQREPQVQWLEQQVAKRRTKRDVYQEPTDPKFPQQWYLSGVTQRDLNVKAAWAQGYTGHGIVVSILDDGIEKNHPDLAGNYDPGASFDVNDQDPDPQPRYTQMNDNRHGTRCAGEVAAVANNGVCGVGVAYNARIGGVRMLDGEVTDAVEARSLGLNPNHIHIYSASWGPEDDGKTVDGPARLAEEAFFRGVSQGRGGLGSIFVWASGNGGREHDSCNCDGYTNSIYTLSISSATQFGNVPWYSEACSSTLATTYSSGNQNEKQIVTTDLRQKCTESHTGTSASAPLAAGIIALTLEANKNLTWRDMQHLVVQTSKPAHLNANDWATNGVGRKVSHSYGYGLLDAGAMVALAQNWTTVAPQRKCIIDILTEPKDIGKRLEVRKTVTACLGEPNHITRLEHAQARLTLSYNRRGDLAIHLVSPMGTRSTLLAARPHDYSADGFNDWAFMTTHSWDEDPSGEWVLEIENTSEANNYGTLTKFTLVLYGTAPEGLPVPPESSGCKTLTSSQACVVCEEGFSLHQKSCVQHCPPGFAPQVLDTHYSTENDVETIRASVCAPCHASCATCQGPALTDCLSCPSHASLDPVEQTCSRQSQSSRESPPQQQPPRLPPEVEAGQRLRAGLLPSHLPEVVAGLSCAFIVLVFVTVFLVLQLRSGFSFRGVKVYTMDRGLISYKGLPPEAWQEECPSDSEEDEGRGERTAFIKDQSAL
Sequence,furin cleavage Z-score (7.5 min),furin cleavage Z-score (15 min),furin cleavage Z-score (30 min)
CAYTPCSAHLAGNASASA [HC2469],-1.25 (inactive),-1.32 (inactive),-1.27 (inactive)
CALMTHFFSVAGNASASA [HC1583],-2.19 (inactive),-1.38 (inactive),-1.85 (inactive)
CASEMEECSQAGNASASA [HC1797],1.23,-0.566 (inactive),0.242 (inactive)
CARKKRWAERAGNASASA [FS-3257],8.39 (active),10.8 (active),10.8 (active)
CARKKRLEEQAGNASASA [FS-1857],-0.193 (inactive),1.1,0.0714 (inactive)
CARKKRAAGQAGNASASA [FS-1727],10.8 (active),11.8 (active),8.92 (active)
CADEMEECSQAGNASASA [HC1791],6.21 (active),-2.13 (inactive),-5.81 (inactive)
CATPIAAAGQAGNASASA [HC1639],-1.29 (inactive),-1.26 (inactive),-1.59 (inactive)
CARKMRDDERAGNASASA [FS-1904],0.00727 (inactive),-0.39 (inactive),-1.4 (inactive)
CALEMEECSQAGNASASA [HC1785],0.133 (inactive),0.777 (inactive),-0.27 (inactive)
CARKKRFAKQAGNASASA [FS-2692],5.98 (active),8.51 (active),8.88 (active)
CACLLLLAAGAGNASASA [HC1658],-0.897 (inactive),-1.64 (inactive),-0.912 (inactive)
CACDVVCCSMAGNASASA [HC2120],-0.0436 (inactive),-0.677 (inactive),-0.296 (inactive)
CATTPCSGSNAGNASASA [HC1941],-1.17 (inactive),-0.013 (inactive),-0.852 (inactive)
CAMSTNPKPQAGNASASA [HC161],0.554 (inactive),-0.264 (inactive),-0.709 (inactive)
CAELSPLLLTAGNASASA [HC491],-1.56 (inactive),-0.594 (inactive),0.347 (inactive)
CASEPCSAHLAGNASASA [HC2492],-0.366 (inactive),-0.474 (inactive),-0.0579 (inactive)
CAVHKRSAERAGNASASA [FS-2854],2.95,4.06 (active),5.25 (active)
CARKRRNTIHAGNASASA [FS-2567],9.29 (active),10.7 (active),9.63 (active)
CARKRRQTGQAGNASASA [FS-2701],9.83 (active),11.9 (active),7.6 (active)
CARDSRSSERAGNASASA [FS-2654],-1.62 (inactive),-0.417 (inactive),-0.301 (inactive)
CARKRRETSQAGNASASA [FS-2347],13.9 (active),14.9 (active),10.1 (active)
CARKTRFIIHAGNASASA [FS-2426],0.0934 (inactive),-2.08 (inactive),0.575 (inactive)
CARRARHPGQAGNASASA [FS-2448],0.222 (inactive),-1.48 (inactive),-0.313 (inactive)

Sequence,furin cleavage Z-score (7.5 min),furin cleavage Z-score (15 min),furin cleavage Z-score (30 min)
CAKLTPIAAAAGNASASA [HC1638],-0.902 (inactive),0.513 (inactive),-0.874 (inactive)
CARKRRDVMQAGNASASA [FS-1905],8.11 (active),9.14 (active),9.14 (active)
CAENKVVILDAGNASASA [HC1284],-1.51 (inactive),0.132 (inactive),-0.906 (inactive)
CARPRRARRDAGNASASA [FS-289],10.4 (active),10.6 (active),7.54 (active)
CASNCRHERDAGNASASA [FS-722],1.11,0.623 (inactive),1.08
CAGWSRARRDAGNASASA [FS-334],9.99 (active),12.4 (active),9.61 (active)
CAENLRKRRDAGNASASA [FS-585],13.3 (active),14.1 (active),10.9 (active)
CAGAERKMRDAGNASASA [FS-653],2.56,3.75 (active),3.61 (active)
CARPRRPNGDAGNASASA [FS-1913],-0.861 (inactive),-0.812 (inactive),0.059 (inactive)
CAGVVTSTWVAGNASASA [HC2156],0.312 (inactive),-0.173 (inactive),-0.545 (inactive)
CAPSGCPPDSAGNASASA [HC1347],0.626 (inactive),0.736 (inactive),-1.37 (inactive)
CAACQRQKKVAGNASASA [HC1393],0.424 (inactive),-0.843 (inactive),-0.382 (inactive)
CALLLFAGVDAGNASASA [HC348],-0.657 (inactive),-0.224 (inactive),-1.23 (inactive)
CARPERGARGAGNASASA [FS-2737],-0.85 (inactive),0.79 (inactive),0.188 (inactive)
CARPERGPRGAGNASASA [FS-1264],1.01,0.671 (inactive),1.51
CARPERKRRDAGNASASA [FS-1066],14.3 (active),14.2 (active),10.6 (active)
CAKVHRQRRDAGNASASA [FS-48],6.48 (active),5.35 (active),4.45 (active)
CALLTRIPGFAGNASASA [FS-3146],-0.34 (inactive),0.0643 (inactive),-0.495 (inactive)
CAEVDVQARDAGNASASA [FS-1628],-1.25 (inactive),0.00773 (inactive),-1.04 (inactive)
CALLTRARRDAGNASASA [FS-1362],10.7 (active),11.2 (active),8.73 (active)
CARPMRPVGHAGNASASA [FS-2739],-0.34 (inactive),-0.708 (inactive),1.89
CARPERYRRHAGNASASA [FS-491],12.7 (active),14.8 (active),11.1 (active)
CARPVRDCDDAGNASASA [FS-3028],0.136 (inactive),1.92,1.99
